High-throughput results from PubChem BioAssay.
This is a sample that favours compounds with a hit; in the whole collection about 1.6% have one here.
VLA-4 inh = inhibition in a human VLA-4 binding assay | P13612 | VLA-4 expressing cells, ligand binding flow cytometry | inhibition, % (about 7 µM as worked out from the volumes in the protocol) | 330,000 tested, 0.2% active | AID 2557; in the data active = inhibition above about 50%
PREPL inh = inhibits the human prolyl oligopeptidase-like enzyme; recombinant PREPL, fluorescence polarization activity-based probe; AID 2751; 320,000 tested, 0.68% active; inhibition, % at 5.96 µM; Q4J6C6
JMJD2C inh = blocks human GASC-1 demethylase activity; Q9H3R0; GST-JMJD2C(1-420) H3K9me3 demethylation, DELFIA europium; 330,000 tested, 0.069% active; inhibition, % at 2.35 µM;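 active = more than half of a compound's replicate wells show inhibition beyond 50%, single wells judged on their own value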;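 also: signal counts dimethyl H3K9 product captured on neutravidin plate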
DSG3 Ab inh = inhibitors of pemphigus antibody binding to human desmoglein-3; 310,000 tested, 0.48% active; P32926; binding (percent of control), % at 10 µM; DSG3-coupled beads, scFv-anti-DSG3-GFP binding, flow cytometry; hits give low values; AID 588358;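 active = binding more than 3 SD below its plate's average and above zero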;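 also: hits lower antibody fragment binding to DSG3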
GRK2 aptamer HTS = blocks RNA aptamer binding to human GRK2; bead flow cytometry, FAM-aptamer displacement from GRK2; inhibition of aptamer binding, % at 10 µM; 330,000 tested, 0.59% active; P25098;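 active = inhibition of aptamer binding above 40%, roughly 3 SD of noise, on plates passing a quality check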;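 also: median bead fluorescence of bound FAM aptamer so fluorescent compounds give negative values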
Target sequence (P25098 whole entry, looked up): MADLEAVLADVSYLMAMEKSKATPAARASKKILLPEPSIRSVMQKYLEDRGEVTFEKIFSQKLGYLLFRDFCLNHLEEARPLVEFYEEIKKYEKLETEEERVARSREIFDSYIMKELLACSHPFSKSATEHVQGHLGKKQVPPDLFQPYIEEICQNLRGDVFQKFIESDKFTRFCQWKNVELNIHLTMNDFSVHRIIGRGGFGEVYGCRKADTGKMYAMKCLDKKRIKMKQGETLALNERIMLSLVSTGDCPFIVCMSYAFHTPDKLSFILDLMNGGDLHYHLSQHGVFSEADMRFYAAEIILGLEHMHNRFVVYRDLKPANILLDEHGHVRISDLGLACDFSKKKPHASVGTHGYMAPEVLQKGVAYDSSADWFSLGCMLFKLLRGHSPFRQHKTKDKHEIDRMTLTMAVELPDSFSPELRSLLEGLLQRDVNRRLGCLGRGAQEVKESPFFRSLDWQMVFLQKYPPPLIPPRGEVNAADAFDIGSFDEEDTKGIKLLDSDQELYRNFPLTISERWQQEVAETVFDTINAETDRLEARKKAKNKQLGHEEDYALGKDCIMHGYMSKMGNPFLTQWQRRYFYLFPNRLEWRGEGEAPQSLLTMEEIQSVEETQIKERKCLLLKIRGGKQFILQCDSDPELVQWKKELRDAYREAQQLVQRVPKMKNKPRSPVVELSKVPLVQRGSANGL
PREPL confirm = confirmation of human PREPL enzyme inhibitors. AID 2803. shares compounds with PREPL inh. 2,000 tested, 67% active. recombinant PREPL, fluorescence polarization activity probe. inhibition, % at 5.96 µM
Hits are given with their value; – = inactive; · = no result shown; ! = not active in a repeat. Rule as the data show it, unless noted: active = inhibition above about 43%; inactive = the rest.

SMILES	VLA-4 inh	PREPL inh	JMJD2C inh	DSG3 Ab inh	GRK2 aptamer HTS	PREPL confirm
O=C1/C(=C/c2ccccc2)SC(=S)N1CCCC(=O)N1CCCCC1CCO (stereo not drawn)	–	–	–	–	–	·
Cc1ccc(C(=O)c2ccccc2C(=O)OCC(=O)N2CCCC2)cc1	–	–	–	–	–	·
O=C(C1CCCN(S(=O)(=O)c2cccc3nonc23)C1)N1CCN(c2ccccc2Cl)CC1 (stereo not drawn)	–	47.3	–	–	–	–
CC[C@@H](C)[C@@H]1CN([C@@H](C)CN2CCC[C@H]2CN2C(N)=NC[C@@H]2Cc2ccccc2)C(=N)N1CCCC1CCCC1	–	44	–	·	–	50
CC(c1nc2ccccc2n1Cc1ccccc1)N1CCCCC1 (stereo not drawn)	–	–	–	–	–	·
CC(CC(=O)Nc1cccc(S(=O)(=O)N2CCCCC2)c1)c1ccccc1 (stereo not drawn)	–	–	–	–	–	·
CC[C@@H](C)[C@@H]1CN([C@@H](C)CN2CCC[C@H]2CN2C(N)=NC[C@H]2CC(C)C)C(=N)N1CCCC1CCCC1	–	–	·	–	–	·
CCCCCC(=O)N1C[C@H](O)[C@@H](n2cc(C3CC3)nn2)C[C@@H]1c1ccc(C)cc1	·	·	·	–	·	·
Cc1ccc(C(=O)N/N=C\C=C\c2ccc(Br)cc2)cn1	–	–	–	–	–	·
CCn1c(C)nc2cc(C(=O)NNC(=S)Nc3ccc(C)cc3)ccc21	–	–	–	–	–	·
COc1cc(/C=C2/C(=O)NN(c3cccc(C)c3)C2=O)cc([N+](=O)[O-])c1O	–	–	–	–	–	·
CCCCN(C(=O)CSCC(=O)Nc1cccc(C)c1)c1c(N)n(Cc2ccccc2)c(=O)[nH]c1=O	–	–	–	–	–	·
O=C(Cc1ccc2c(c1)OCCO2)N1CCN(S(=O)(=O)c2cccc(C(F)(F)F)c2)CC1	–	81	–	–	–	–
COCCCNc1c2c3c(cccc3[nH]c1=O)C(=O)c1ccccc1-2	–	112	–	–	–	113
O=C(C1=C[C@H](c2ccc(Br)cc2)C[C@H](OCc2ccc(CO)cc2)O1)N1CCOCC1	–	43.5	–	–	–	–
COc1ccc(S(=O)(=O)Nc2ccc3c(c2)C(=O)N([C@H](C)CO)C[C@H](C)[C@@H](CN(C)C(=O)Nc2ccc(C(F)(F)F)cc2)O3)cc1	–	44.7	·	–	–	–
O=C(NCCN1CCCC1)c1ccc(Br)cc1	–	–	–	–	·	·
O=C(Cn1cc[n+](CC(=O)c2ccc(Cl)cc2Cl)c1)c1ccc(Cl)cc1Cl	–	46	–	–	–	–
COc1ccc(NC(=O)N(C)C[C@H]2Oc3ccc(NS(=O)(=O)c4ccc(OC)cc4)cc3C(=O)N([C@H](C)CO)C[C@@H]2C)cc1	–	–	–	–	–	·
CSc1ccc(NC(=O)NCCCN2CCN(c3ccccc3F)CC2)cc1	–	43	–	–	–	–
C#CCOCCOCCOCCNc1nc(N2CCN(C(=O)CCCCCCCCCCNC(=O)[C@H](CCCCN)n3cc(C)nn3)CC2)nc(N2CCN(C(=O)CCCCCCCCCCNC(=O)[C@@H]([C@H](C)CC)n3cc(CCCCCN)nn3)CC2)n1	–	52	·	–	–	45
NS(=O)(=O)c1cccc(NC(=O)CSc2nnc(C3CC3)n2C2CC2)c1	–	–	–	·	–	·
CC(C)C[C@@H]1CN=C(N)N1C[C@@H]1CCCN1C[C@@H](C(C)C)N1C[C@@H](Cc2ccccc2)N(CCCC2CCCC2)C1=N	–	60	·	–	–	51
C#CCOCCOCCOCCNc1nc(N2CCN(C(=O)CCCCCCCCCCNC(=O)Cn3cc(CCCCCN)nn3)CC2)nc(N2CCN(C(=O)CCCCCCCCCCNC(=O)[C@H](CO)n3cc(CCCCCN)nn3)CC2)n1	–	67.6	·	–	–	60.0
Cc1ccc(S(=O)(=O)NCC(=O)OCC(=O)c2c(N)n(C)c(=O)n(C)c2=O)cc1	–	–	–	–	–	·
SMILES	VLA-4 inh	PREPL inh	JMJD2C inh	DSG3 Ab inh	GRK2 aptamer HTS	PREPL confirm
O=C(C1=C[C@@H](c2ccc(Br)cc2)C[C@@H](OCc2ccc(CO)cc2)O1)N1CCOCC1	–	43.8	–	–	–	51.3
COc1ccc(-c2nnc(N)s2)cc1	–	–	–	–	–	·
CC[C@@H](C)[C@@H]1CN([C@@H](C)CN2CCC[C@H]2CN2C(N)=NC[C@@H]2Cc2ccccc2)C(=N)N1CCc1ccc(Cl)c(Cl)c1	–	52	·	–	–	–
Cc1ccc(C(=O)Oc2ccc(/C=C3\C(=N)N4N=C(N5CCOCC5)SC4=NC3=O)cc2)cc1	–	62	–	–	–	–
CCCCCN=C(N)N/N=C/c1c[nH]c2ccc(OC)cc12	–	80	–	–	–	66
Cc1ccc(-c2csc(N3CCN(c4cc5c(cc4Cl)nc(-c4ccncc4)n5CCN4CCCCC4)CC3)n2)cc1	–	45	–	–	–	–
CCOc1ncccc1C(=O)NCC(c1ccco1)N1CCCCC1 (stereo not drawn)	–	–	–	–	–	·
Cc1c(C#N)c(N=CN(C)C)c(C(=O)c2ccc(Br)cc2)n1-c1ccc(Cl)cc1	–	48	–	–	–	53
Cc1nc2ccc([N+](=O)[O-])cc2c(=O)n1Cc1cccc(Br)c1	–	45	–	–	–	–
COc1cc(/C=C2\C(=N)N3N=C(S(C)(=O)=O)SC3=NC2=O)ccc1OC(=O)c1ccco1	–	61	–	–	–	85
COc1ccc(N=N/C(=C\O)C(=O)c2cccs2)cc1	–	–	–	–	–	·
Cc1n[nH]c(=S)n(NC(=O)CC(=O)Nn2c(=S)[nH]nc(C)c2=O)c1=O	–	–	–	–	–	·
Cc1ccc(C)c(N2CCN(C(=S)Nc3ccc4nc(N5CCN(C)CC5)cc(C)c4c3)CC2)c1	–	53.3	–	–	–	–
CCCCN1C(=N)N([C@@H](C)CN2CCC[C@H]2CN2C(N)=NC[C@@H]2Cc2ccccc2)C[C@H]1Cc1ccccc1	–	54	–	–	–	44
CCCn1c(C)cc(-c2csc(N)n2)c1C	–	44	–	–	–	–
COc1ccc(NCC(=O)N/N=C/C=C\c2ccccc2)cc1	–	67.3	–	–	–	45.7
CCCCC(CC)CNC(=O)CN1C(=O)NC2(CCc3ccccc32)C1=O (stereo not drawn)	–	–	–	·	–	·
CCCN(C(=S)Nc1ccccc1)C1CCS(=O)(=O)C1 (stereo not drawn)	–	–	–	–	–	·
O=C(c1ccc(-c2cc(O)c3ncccc3c2)cc1)N1CCNCC1	–	55	·	–	–	49
Nc1cc(N)cc(-c2nc3ccccc3[nH]2)c1	–	48.8	–	–	–	–
N#CC1=C(Nc2ccccc2)SC=C(c2ccc(F)cc2)N=C1N1CCOCC1	–	52	–	·	–	–
